Pol kappa inh-1 – qHTS for Inhibitors of Polymerase Kappa; purified Pol kappa, fluorescent DNA synthesis assay, 10 min; DNA polymerase kappa (Homo sapiens), Q9UBT6; 400,000 compounds, 0.53% hits; AID 588579, 2011; Potency, µM (series often up to 107 µM), inactives show at the highest dose activity, negative = inhibition, most hits filed as inhibitors; note: potency is the fitted concentration of half-maximal effect; % is set by controls: 0 for no effect and ±100 for the full control effect
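Kinetic fluorescence screen: compound preincubated 15 min RT with 10 nM enzyme; 50 nM substrate (final) initiates; reads at 0/10 min.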
Pol eta inh-1 – qHTS for Inhibitors of Polymerase Eta | DNA polymerase eta (Homo sapiens), Q9Y253 | recombinant Pol eta, fluorescent DNA replication assay | Potency, µM (series often up to 114 µM), for the others: at the highest dose activity change, negative = inhibition, hits mostly inhibitors | 390,000 compounds, 1.2% hits | AID 588591, 2011; note: potency is the fitted concentration of half-maximal effect; % is set by controls: 0 for no effect and ±100 for the full control effect
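Fluorescent replication assay: 50 nM final substrate added after a 15 min room-temperature compound preincubation with 10 nM enzyme. Signal taken at 0 min and again at 10 min.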
TDP1 inh – qHTS Assay for Inhibitors of Tyrosyl-DNA Phosphodiesterase (TDP1) | recombinant TDP1, AlphaScreen DNA substrate cleavage | Potency, µM (highest dose often 130 µM), for inactives: at the highest dose activity change, negative = inhibition, most hits filed as inhibitors | 350,000 compounds, 0.28% hits; note: potency is the fitted concentration of half-maximal effect; % is set by controls: 0 for no effect and ±100 for the full control effect; nearly all actives have a fitted effect of over 40% in size
Target sequence (Q9NUW8 whole entry, looked up): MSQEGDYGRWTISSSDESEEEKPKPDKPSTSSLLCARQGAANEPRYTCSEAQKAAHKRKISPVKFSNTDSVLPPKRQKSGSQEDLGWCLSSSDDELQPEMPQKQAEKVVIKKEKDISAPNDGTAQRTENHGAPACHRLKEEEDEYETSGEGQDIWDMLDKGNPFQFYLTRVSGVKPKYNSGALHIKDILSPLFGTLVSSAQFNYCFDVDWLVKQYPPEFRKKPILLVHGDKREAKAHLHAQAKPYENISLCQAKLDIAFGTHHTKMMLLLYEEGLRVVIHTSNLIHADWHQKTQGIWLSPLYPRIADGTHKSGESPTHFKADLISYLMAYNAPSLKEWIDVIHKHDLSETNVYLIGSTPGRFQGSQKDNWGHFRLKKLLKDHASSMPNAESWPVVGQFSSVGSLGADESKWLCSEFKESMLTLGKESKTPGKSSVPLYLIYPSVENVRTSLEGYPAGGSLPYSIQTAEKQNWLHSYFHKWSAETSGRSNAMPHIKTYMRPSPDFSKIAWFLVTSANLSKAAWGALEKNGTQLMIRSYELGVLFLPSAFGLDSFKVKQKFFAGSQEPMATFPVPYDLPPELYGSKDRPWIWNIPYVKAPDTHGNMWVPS
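Compounds were preincubated with Tdp1 (1 nM final) for 15 min at room temperature before substrate (15 nM final) started a 5 min reaction; beads (10 ug/ml final) were then added for 10 min before AlphaScreen detection.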
POLB inh – qHTS Assay for Inhibitors of DNA Polymerase Beta. P06746. Pol beta primer extension/strand displacement, fluorescence kinetic. Potency, µM (highest dose often 114 µM), for inactives: at the top dose activity change, negative = inhibition, hits mostly inhibitors. 340,000 compounds, 1.3% hits; note: potency is the fitted concentration of half-maximal effect; % is set by controls: 0 for no effect and ±100 for the full control effect
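Human Pol beta at 10 nM; strand-displacement substrate 50 nM final. Compound exposure 15 min at room temperature before start, reaction 10 min at room temperature.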
FEN1 inhibitor – qHTS Assay for the Inhibitors of Human Flap endonuclease 1 (FEN1); Recombinant FEN1 flap cleavage, fluorescence, 15 min; Potency, µM (titrated, usually from 114 µM), for the others: at the highest dose activity change, negative = inhibition, actives largely listed as inhibitors; 390,000 compounds, 0.35% hits; note: potency is the fitted concentration of half-maximal effect; % is set by controls: 0 for no effect and ±100 for the full control effect; nearly all actives have a fitted effect of over 65% in size
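Potency values derive from four-parameter Hill fits of normalized qHTS data. The reaction used 10 nM FEN1 preincubated 15 min at room temperature with compound, then 50 nM DNA substrate, read at 0 and 15 min.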
Pol iota inh – qHTS for Inhibitors of Polymerase Iota; 390,000 compounds, 1% hits; AID 588590, 2011; DNA polymerase iota (Homo sapiens), Q9UNA4; Potency, µM (titrated, usually from 115 µM), for the others: at the top dose activity, negative = inhibition, hits mostly inhibitors; Pol iota fluorescent replication assay, 10 min; note: potency is the fitted concentration of half-maximal effect
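Fluorescent replication assay read twice, at 0 min and 10 min after adding 50 nM (final) substrate. Enzyme (10 nM) and compounds were first incubated 15 min at room temperature; enzyme-free buffer wells were negative controls.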
GALK inh confirm – Confirmation Assay for Inhibitors of Human Galactokinase (GALK). purified GALK, Kinase-Glo ATP depletion luminescence. 150 compounds, 70% hits. shares compounds with Pol eta inh-1. Potency, µM (doses to about 115 µM), for the others: at the top dose activity, negative = inhibition, actives largely listed as inhibitors
GALK redox cs – Confirmatory Assay for Inhibitors of Human Galactokinase (GALK): Phenol-HRP redox assay counterscreen; shares compounds with Pol eta inh-1; Phenol red-HRP H2O2 redox cycling, absorbance 600 nm; Potency, µM (series often up to 115 µM), for inactives: top-dose activity change, negative = H2O2 signal, usual class: inhibitors; 150 compounds, 40% hits; AID 2035, 2009
HEK293 tox – Secondary Assay for Inhibitors of Human Galactokinase (GALK): HEK-293 Cell Viability Assay. shares compounds with Pol eta inh-1. HEK-293 viability, ATP luminescence (CellTiter-Glo), 24/48 h. Potency, µM (doses to about 46.1 µM), for inactives: at the top dose activity change, negative = cytotoxicity, usual class: inhibitors. 170 compounds, 10% hits; note: potency is the fitted concentration of half-maximal effect; % is set by controls: 0 for no effect and ±100 for the full control effect
Pol kappa inh-2 – qHTS for Inhibitors of Polymerase Kappa: Confirmatory Assay for Cherry-picked Compounds; purified Pol-kappa, fluorescent strand-displacement substrate; AID 720501, 2013; 920 compounds, 76% hits; shares compounds with Pol eta inh-1; Potency, µM, most hits filed as inhibitors; note: potency is the fitted concentration of half-maximal effect
Pol eta inh-2 – qHTS for Inhibitors of Polymerase Eta: Confirmatory Assay for Cherry-picked Compounds; shares compounds with Pol eta inh-1; Pol eta primer extension, TAMRA/BHQ fluorescence, 10 min; Potency, µM, hits mostly inhibitors; 2,600 compounds, 64% hits; AID 720502, 2013; note: potency is the fitted concentration of half-maximal effect
The depositor's hits bear a star; [ ] = dose if it differs, or a comment. The list is not random: actives were taken first. Their share in the collection is about 2.4%. Calls come from the whole dose curve; as a rule, active = well fitted curve in the direction sought with a large enough effect; inconclusive = small, poorly fitted or top-dose-only effect, or another doubt; inactive = no such curve, though single readings can be large; an effect the other way counts as inactive or inconclusive.

Screening CCOC(=O)CSc1nc2c([nH]c3ccccc32)c(=O)n1-c1ccc(OCC)cc1 returned Pol kappa inh-1 -2%[60.1 µM], Pol eta inh-1 6%, TDP1 inh 1%, POLB inh 23%, FEN1 inhibitor 6% and Pol iota inh -18%.
Screening O=C(Nc1noc2ccccc12)c1c(F)cccc1F returned Pol kappa inh-1 -7%, TDP1 inh 4%, POLB inh 5%, FEN1 inhibitor 18% and Pol iota inh 39%.
`CC(C)(C)c1cc[n+](C2=C([O-])c3ccccc3C(=O)/C2=N\S(=O)(=O)c2cccs2)cc1` gave Pol kappa inh-1 -16%, Pol eta inh-1 -2%, TDP1 inh 5%, POLB inh -113%, FEN1 inhibitor 6% and Pol iota inh inconclusive.
Cc1ccccc1NC(=O)c1c(C)oc2ccc(O)c(CN3CCN(C)CC3)c12 was read as Pol kappa inh-1 8%, Pol eta inh-1 1%, TDP1 inh -7%, POLB inh 0%, FEN1 inhibitor 0% and Pol iota inh -19%.
`COc1ccc(OC)c([C@@H]2Nc3ccc(C(=O)O)cc3[C@@H]3C=CC[C@@H]32)c1` gave Pol kappa inh-1 -2%[60.1 µM], Pol eta inh-1 35µM*, POLB inh -1%, FEN1 inhibitor -20%, Pol iota inh -7%, Pol kappa inh-2 34* and Pol eta inh-2 85*.
For Cc1ccc2nc(N3CCC(C(=O)N4CCN(c5cccc(C)c5C)CC4)CC3)[nH]c2c1 the results were Pol kappa inh-1 -12%[60.1 µM], Pol eta inh-1 -6%, TDP1 inh 14%, POLB inh 7%, FEN1 inhibitor -13% and Pol iota inh 10%.
For O=C1c2cccc3cccc(c23)C(=O)N1/N=C/c1ccc(O)cc1O the results were Pol kappa inh-1 -29%, Pol eta inh-1 inconclusive, TDP1 inh 5%, POLB inh inconclusive, FEN1 inhibitor -12% and Pol iota inh 17%.
Screening CN=c1scc(C)n1/N=C/c1cc(Br)c(O)c(OC)c1 returned Pol kappa inh-1 -4%, Pol eta inh-1 -8%, TDP1 inh -4%, POLB inh 1%, FEN1 inhibitor 2% and Pol iota inh 168%.
O=C1NC(=S)S/C1=C\c1ccc(SCc2ccccc2)o1 was read as Pol kappa inh-1 25µM*, Pol eta inh-1 18µM*, TDP1 inh 3%, POLB inh 14µM*, FEN1 inhibitor 79µM*, Pol iota inh 7.9µM* and Pol eta inh-2 inconclusive.
COc1cc(/C=N/Nc2ccccn2)ccc1O was read as Pol kappa inh-1 -10%, Pol eta inh-1 -15%, POLB inh -14%, FEN1 inhibitor 0% and Pol iota inh 29%.
Cc1ccc(CSc2oc(-c3ccco3)nc2S(=O)(=O)c2ccc(Cl)cc2)cc1 was read as Pol kappa inh-1 -1%, Pol eta inh-1 3%, TDP1 inh -3%, POLB inh 0%, FEN1 inhibitor 3% and Pol iota inh -21%.
Screening COc1cc(OC)cc(C(=O)Nc2cc(-c3nc4cccnc4s3)ccc2C)c1 returned Pol kappa inh-1 -10%, Pol eta inh-1 -6%, TDP1 inh 1%, POLB inh -5%, FEN1 inhibitor -17% and Pol iota inh 15%.
Screening O=C(NCC1CCCO1)c1cc(-c2ccco2)nc2ccccc12 (stereo not given) returned Pol kappa inh-1 inconclusive, Pol eta inh-1 16µM*, POLB inh 45µM*, FEN1 inhibitor -4%, Pol iota inh inconclusive and Pol eta inh-2 85*.
For N=C(N)SCc1ncccc1O the results were Pol kappa inh-1 -46%, Pol eta inh-1 -3%, TDP1 inh -5%, POLB inh -3%, FEN1 inhibitor -12%, Pol iota inh 50µM* and Pol eta inh-2 inconclusive.
For Cc1ccn2c(=O)nc(SCC(=O)NC3CCCC3)nc2c1 the results were Pol kappa inh-1 -4%, Pol eta inh-1 22µM*, TDP1 inh -7%, FEN1 inhibitor -5%, Pol iota inh inconclusive and Pol eta inh-2 76*.
Screening NS(=O)(=O)c1ccc(CCNC(=O)CSc2ccsc2[N+](=O)[O-])cc1 returned Pol kappa inh-1 inconclusive, Pol eta inh-1 22µM*, TDP1 inh 3%, POLB inh -1%, FEN1 inhibitor 0%, Pol iota inh inconclusive and Pol eta inh-2 inconclusive.
Screening Cc1sc2nc(SCC(=O)N3CC(C)OC(C)C3)n(C)c(=O)c2c1C (stereo not given) returned Pol kappa inh-1 -9%, Pol eta inh-1 16µM*, TDP1 inh 3%, POLB inh inconclusive, FEN1 inhibitor 5%, Pol iota inh inconclusive and Pol eta inh-2 inconclusive.
